Experimental data as given in PubChem BioAssay (NCATS).
Values joined by “and” are separate entries in the source; they are usually repeats but may differ in a detail not shown here. Equal values may be shown once. Results filed as inconclusive are left out. Active and inactive are the calls of the source. The call rests on the fitted dose curve; in most records, active means well fitted cell-killing curve with a large enough effect; inconclusive means small, poorly fitted or top-dose-only effect; inactive means flat fitted curve, though single readings scatter.

Assay: Cellular viability qHTS for adrenocortical cancer (ACC) cell line SW-13 (AID 1963989); further: nearly all actives have a fitted effect of over 65% in size;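 on activity (max response): cells grown in serum-free medium with ITS supplement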
Conditions: SW-13 ACC cells viability, CellTiter-Glo, 48 h; activity (max response): stronger effect = lower value
From the text: PI: Naris Nilubol, MD Surgical Oncology Program, National Cancer Institute (NCI) National Institute of Health (NIH), Bethesda, Maryland Adrenocortical cancer (ACC) is a rare malignancy with poor survival outcomes and few treatment options. Currently, mitotane is the only FDA-approved therapy for ACC. Although adjuvant radiation therapy is rarely utilized, it has the potential to improve survival in select cases. Through a quantitative high-throughput drug screen (qHTS), we identified auranofin (AF), a thioredoxin reductase (TXNRD) inhibitor, as a promising candidate drug. This study aims to evaluate whether AF can enhance the efficacy of radiation therapy in the treatment of ACC. Two human ACC cell lines, SW-13 and NCI-H295R, were screened using the National Center for Advancing Translational Sciences (NCATS) Pharmaceutical Collection (NPC) and the Mechanism Interrogation PlatE (MIPE) library (~4,991 compounds). CellTiter-Glo (Cat # G7570, Promega, Madison, WI) was utilized to measure cell viability. Described herein are the results of the corresponding viability assay.
PROTOCOL TABLE (as described by Inglese J, Shamu CE and Guy RK. 2007) SEQUENCE No. (e.g., 1, 2, 3, etc.); […] (e.g., Cells, Incubation, Reagent, etc.); VALUE; DESCRIPTION. 1; Cells; 5 uL; white, solid-bottom, 1536-well tissue-culture treated plates. 2; Time; overnight culture at 37C with 5% CO2. 3; Compounds and control; 23 nL; Kalypsis pin tool (Wako USA) equipped with a 1536-well pin head to transfer to the assay plates. 4; Time; 48 hours; 37C with 5% CO2. 5; Reagent; 4 uL; CellTiter-Glo luminescent substrate mix. 6; Time; 20 min at room temperature. 7; Detection; Luminescence; ViewLux plate reader NOTES (numbers refer to Sequence numbers above) 1. SW13 cells were harvested from a T175 flask and resuspended in ITS-supplemented DMEM serum-free medium at a concentration of 300 000 cells/mL. Then 5 uL of resuspended cells were dispensed into each well of white, solid-bottom, 1536-well tissue-culture-treated plates using a multidrop combi dispenser. The plates were covered with stainless steel gasket lids. 2-3. The plates were cultured overnight at 37C with 5% CO2. Twenty-three nL of compounds (eight selected concentrations from the NPC / MIPE) or positive control (10 mM stock of bortezomib) in DMSO was transferred to each well of the assay plate using a pin tool (Kalypsys, San Diego, CA, USA). The final concentration of the compounds in the 5 uL assay volume ranged from 0.5 nM to 46 uM. 4-6. After 48 hours of incubation at 37C and 5% CO2, 4 uL of CellTilter-Glo luminescent substrate mix (Promega, Madison, WI, USA) was added to each well. Then the plates were incubated for 20 minutes at room temperature. 7. After incubation, luminescence was measured using a ViewLux plate reader (PerkinElmer, Waltham, MA, USA) with a clear filter was used to measure the number of metabolically competent cells. To determine compound activity in the qHTS assay, the titration-response data for each sample was plotted and modeled by a four-parameter logistic fit yielding IC50 and efficacy (maximal response) values. […] REFERENCES: Inglese J, Shamu CE and Guy RK, Reporting data from high throughput screening of small molecule libraries, Nature Chemical Biology, 2007, 3(8): 438-441. doi.org/10.1038/nchembio0807-438.
On the % scale 0 is the no-effect control and ±100 the full control effect.

| SMILES | activity (max response) | Potency |
| --- | --- | --- |
| CCCCNc1c(C(=O)OCC)c(C)nc2c1cnn2CC | -16.9% (inactive) |  |
| Cc1cnc(-c2cnc(NCCNc3ccc(C#N)cn3)nc2-c2ccc(Cl)cc2Cl)[nH]1 | 4.03% (inactive) |  |
| O=C(CCNNC(=O)c1ccncc1)NCc1ccccc1 | -0.798% (inactive) |  |
| O=c1n(CCCN2CCN(c3cccc(Cl)c3)CC2)nc2ccccn12 | -1.77% (inactive) |  |
| CCNC1(C(N)=O)CCN(c2ncnc3c2nc(-c2ccccc2Cl)n3-c2ccc(Cl)cc2)CC1 | -4.01% (inactive) |  |
| COc1cc2c(Oc3ccc(-c4cnc(Nc5ccc(F)cc5)n(C)c4=O)cc3F)ccnc2cc1OCCCN1CCOCC1 |  | 15.8 µM (active) |
| NCCc1ccc(O)c(O)c1 | -9.5% (inactive) and -1.11% (inactive) |  |
| COc1cc2c(cc1O)CCN[C@]21CS[C@@H]2c3c(OC(C)=O)c(C)c4c(c3[C@H](COC1=O)N1[C@@H]2[C@H]2c3c(cc(C)c(OC)c3O)C[C@@H]([C@@H]1O)N2C)OCO4 |  | 0.0038 µM (active) |
| CC(C)(C)OC(=O)Nc1ccc(-c2cc(C(=O)NCCCCCCC(=O)NO)no2)cc1 |  | 15.8 µM (active) |
| C[C@@H]1CC(=O)NN=C1c1ccc(NN=C(C#N)C#N)cc1 | -17.4% (inactive) and 2.94% (inactive) and -32.7% (inactive) |  |
| COc1cc2nc(N3CCN(C(=O)C4CCCO4)CC3)nc(N)c2cc1OC (stereo not given) | -21% (inactive) |  |
| CO/N=C1\CN(c2nc3c(cc2F)c(=O)c(C(=O)O)cn3C2CC2)CC1CN (stereo not given) | -3.25% (inactive) |  |
| CSc1ccc2c(c1)N(CCC1CCCCN1C)c1ccccc1S2 (stereo not given) |  | 16.4 µM (active) |
| Cc1c[nH]c2nc(Nc3ccc(N4CCN(C)CC4)c(F)c3)nc(-c3cccc(CC#N)c3)c12 |  | 2.24 µM (active) |
| CCc1cc(Cl)c(OC)c(C(=O)NC[C@@H]2CCCN2CC)c1O | -13.7% (inactive) |  |
| CCOC(=O)N1c2ccc(C(F)(F)F)cc2[C@@H](N(Cc2cc(C(F)(F)F)cc(C(F)(F)F)c2)C(=O)OC)C[C@H]1CC | 4.35% (inactive) |  |
| CC[C@H](C)C(=O)O[C@H]1CCC=C2C=C[C@H](C)[C@H](CC[C@@H]3C[C@@H](O)CC(=O)O3)[C@H]21 | -23.7% (inactive) |  |
| Cn1ncc(Cl)c1-c1cc(C(=O)NC(CN)Cc2ccc(F)c(F)c2)oc1Cl (stereo not given) |  | 28.2 µM (active) |
| NS(=O)(=O)c1ccc(N2CCCCS2(=O)=O)cc1 | 16.4% (inactive) |  |
| CCOC(=O)[C@H](CCc1ccccc1)N[C@@H](C)C(=O)N1C(=O)N(C)C[C@H]1C(=O)O | 5.98% (inactive) |  |

| SMILES | activity (max response) | Potency |
| --- | --- | --- |
| CC(=O)Oc1cc2c(s1)CCN(C(C(=O)C1CC1)c1ccccc1F)C2 (stereo not given) | -22.6% (inactive) and -6.86% (inactive) |  |
| Cc1ccc(C(=O)Nc2ccc(CN3CCN(C)CC3)c(C(F)(F)F)c2)cc1C#Cc1cnc2cccnn12 |  | 3.16 µM (active) |
| COc1ccc(CN(CCN(C)C)c2ccccn2)cc1 | 2.63% (inactive) |  |
| C=CC(=O)Nc1cc2c(Nc3ccc(F)c(Cl)c3)ncnc2cc1OCCCN1CCOCC1 |  | 3.55 µM (active) |
| C=C1CCC[C@]2(C)C=C3OC(=O)C(C)=C3C[C@@H]12 | -6.22% (inactive) |  |
| CCC(C(=O)O)C1CCC(C)C(C(C)C(O)C(C)C(=O)C(CC)C2OC3(C=CC(O)[C@@]4(CC[C@](C)(C5CC[C@@](O)(CC)C(C)O5)O4)O3)C(C)CC2C)O1 (stereo not given in full) |  | 2.82 µM (active) |
| CC(C)NC(=O)c1ccc(C=O)cc1 | 10.9% (inactive) |  |
| O=C(CCCCCCCCC#CI)Oc1ccccc1 | -0.224% (inactive) |  |
| C=C1c2cccc(O)c2C(O)=C2C(=O)[C@@]3(O)C(O)=C(C(N)=O)C(=O)[C@@H](N(C)C)[C@@H]3[C@@H](O)[C@H]12 | -8.37% (inactive) |  |
| CC(COc1ccccc1)NN (stereo not given) | 12.2% (inactive) |  |
| CCCCCN(CCCOC)C(=O)C(CCC(=O)O)NC(=O)c1ccc(Cl)c(Cl)c1 (stereo not given) | 5.62% (inactive) |  |
| CC1CC(=O)NN=C1c1ccc(NCC(C)(C)NCC(O)COc2cc(Cl)ccc2C#N)cc1 (stereo not given) | -8.94% (inactive) |  |
| CC(=O)[C@H]1CC[C@H]2[C@@H]3C[C@H](C)C4=CC(=O)CC[C@]4(C)[C@H]3[C@@H](O)C[C@]12C | 8.53% (inactive) |  |
| Cc1cc(Nc2ncc3c(n2)N(C)C(=O)N(c2cc(NC(=O)c4cccc(C(F)(F)F)c4)ccc2C)C3)n(C)n1 |  | 0.355 µM (active) |
| CCOCOC[C@H](C[C@H](C)C(=O)NO)NC(=O)c1ccc(Oc2ccccc2)cc1 | -8.03% (inactive) |  |
| Cc1cnc(C(=O)NCCc2ccc(S(=O)(=O)NC(=O)NC3CCCCC3)cc2)cn1 | -1.95% (inactive) and -7.3% (inactive) |  |
| CC(N)C12CC3CC(CC(C3)C1)C2 (stereo not given) | -5.6% (inactive) and -7.27% (inactive) |  |
| CC(C)NCCCC1(C(N)=O)c2ccccc2-c2ccccc21 | 9.8% (inactive) |  |
| CN1CCN(c2c(F)cc3c(=O)c(C(=O)O)cn4c3c2OCN4C)CC1 | -1.01% (inactive) |  |
| O=C1[C@@H]2[C@H]3CC[C@H](C3)[C@@H]2C(=O)N1CCCCN1CCN(c2ncccn2)CC1 | 6.58% (inactive) |  |
